PubChem BioAssay (NCI)
This is part of a sample that, as a whole, favours compounds with a hit. Of some 83,000 tested, about 20% had one in any assay.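 How to read the values: 0–100, growth inhibition (40 = 60% inhibited); 0, no net growth; -100 to 0, cell death (-40 = 40% of starting cells died; -100 = all dead).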 A number with no mark means an inactive call. Active and inactive are the calls of the source.

system: CAKI-1 renal; test: NCI-60 one-dose screen, 48 h (100 = growth as untreated, 0 = no growth, -100 = all killed); conditions: 10 µM unless noted
Experimental: Growth inhibition of the CAKI-1 human tumor cell line is measured as a screen for anti-cancer activity. Cells are grown in 96 well plates and exposed to the test compound for 48 hours. Compounds are tested at a single concentration, which is 10^-5 M for most compounds. The reported endpoint is percent growth (GI% or GIPRCNT), where numbers from 0 - 100% represent growth inhibition, and numbers from -100% - 0 represent cell death. For example, a value of 40 represents 60% growth inhibition. A value of 0 means no net growth occurred over the course of the experiment. A value of -40 indicates 40% of cells at the beginning of the experiment died by the end of the experiment. A value of -100 means all cells are dead at the end of the experiment.
NCI-60 Human Tumor Cell Lines Screen was performed using the standard one-dose NCI protocol, which is described in more detail at https://dtp.cancer.gov/discovery_development/nci-60/default.htm.
Compounds with GIPRCNT values below 10 were considered active. Activity score was based on GIPRCNT using the following formula: […]
Score is 0 for GIPRCNT values of 100 or above, 50 for GIPRCNT values of 0, and 100 for GIPRCNT values of -100.

Compound | growth
Fc1ccc(C2CC(c3cccc(Nc4ccncc4)c3)=NN2c2cc(Cl)cc(Cl)c2)cc1 (stereo not given) | 31.1%
O=C(N/N=C/c1ccncc1)c1ccccc1Nc1cccc(C(F)(F)F)c1 | 117%
O=S(=O)(NCCCNc1nccc(-c2c(-c3ccccc3)nc3occn23)n1)c1ccc(Cl)cc1 | 62%
Clc1nc(Cl)c2ncn(CC3(Cn4cnc5c(Cl)nc(Cl)nc54)COC3)c2n1 | -87.8% (active)
CC1=CC[C@@H]2CC[C@]3(C)[C@H](CC[C@@H]4[C@@]5(C)CCCNC(C)(C)[C@@H]5CC[C@]43C)[C@H]2[C@@H]1C | 30.4%
N#Cc1c(Nc2ccccc2)nn2cc(-c3nc4ccccc4s3)c(N)nc12 | 82.6%
Fc1ccc(-n2cc(COc3ncnc4sc5c(c34)CCCC5)nn2)cc1Cl | 92.7%
N#CSCC1CC(O)(c2ccccc2)C(c2ccccc2)C(c2ccc(F)cc2)O1 (stereo not given) | 15.2%
COc1cc(OC)cc(C2C3=C(COC3=O)Nc3cc(OC)ccc32)c1 (stereo not given) | 36.7%
CC[C@@]12C=CCN3CC[C@]4(c5cc(NC(=O)COc6cc(OCC(=O)Nc7cc8c(cc7OC)N(C)[C@H]7[C@@](O)(C(=O)OC)[C@H](OC(C)=O)[C@]9(CC)C=CCN%10CC[C@]87[C@@H]%109)cc7oc(-c8ccccc8)cc(=O)c67)c(OC)cc5N(C)[C@@H]4[C@](O)(C(=O)OC)[C@H]1OC(C)=O)[C@H]32 | 46.8%
c1ccc(N2N=C(c3cccc(Nc4ccncc4)c3)CC2c2ccc3c(c2)OCO3)cc1 (stereo not given) | 25.7%
COc1ccc(-c2c(-c3ccccc3)noc2N)cc1OC | 110%
O=C(O)CCCCCCCCCCCCCCC(=O)O | 103%
CN1CCN(C(=O)OCc2nc3c(N4CCOCC4)nc(-c4ccccc4)nc3n2C)CC1 | -93.5% (active)
CSc1nc(O)c(-c2ccccc2)c(=O)[nH]1 | 93.6%
O=C(Nc1ccc2ncnc(Nc3ccc(Oc4cccc(F)c4)c(Cl)c3)c2c1)c1ccc(CNCCO)cc1 | 55.4%
CC(c1ccccc1)n1ccnc1CO (stereo not given) | 88.9%
COC(=O)C(c1ccccc1)C(CC(=O)c1ccccc1)c1ccccc1 (stereo not given) | 74.8%
COc1ccc(-c2nc(N/N=C/c3ccco3)nc(N3CCOCC3)c2C#N)cc1 | 59%
CCCCCOc1ccc(/C=N/Nc2cc(C)nc3ccc(Br)cc23)cc1 | 43.6%

Compound | growth
COc1ccc(-c2ncc(-c3ccccc3)[nH]2)cc1OC | 108%
Fc1ccc2nc3c(cc2c1)CSc1nnc(-c2ccc[nH]c2=S)n1N3 | 83.8%
CC(=O)c1cc2c(N)c(C(=O)Nc3cncc4ccccc34)sc2nc1C | 83.8%
COc1ccc(-c2cnc(N)nc2-c2ccc(OC)cc2O)cc1 | 86.5%
Cc1c(C2=CCCCC2)c2ccccn2c1C(=O)c1cccc(S(=O)(=O)N2CCOCC2)c1 | 59.6%
COc1ccccc1OCC(=O)N1CCCCCC1 | 84.1%
CC(C)Cc1ccc(C(C)C(=O)NCc2c[nH]c3ccc(Cl)cc23)cc1 (stereo not given) | 81.7%
CCC(C)N(CCNc1cc(OC)cc2cccnc12)CCC(C)C (stereo not given) | 90.8%
Cc1ccccc1C(c1ccccc1)c1ccccc1C | 87.6%
COc1ccc(-c2c[nH]c(C(=O)O)c2-c2cc(OC)c3c(c2OC)OCO3)cc1 | 86.4%
CC1=NNC(=O)C1CCC(=O)N/N=C(\C)c1ccc2ccccc2c1 (stereo not given) | 107%
N/C(=N\N=C\c1cc2ccccc2[nH]1)N/N=C/c1cc2ccccc2[nH]1 | 87.3%
CCCCCCCCCCCCCCCC(=O)OC[C@@]1(O)C[C@@]23CC[C@@H]4C(C)(C)[C@H](O)CC[C@@]4(C)[C@@H]2CC[C@H]1C3 | 94.2%
c1ccc2c(-c3c4ccsc4cc4[nH]c5ccccc5c34)c[nH]c2c1 | 34.5%
CC[C@H](C)[C@@H]1NC(=O)[C@H](Cc2ccc(O)cc2)N(C)C(=O)[C@H](Cc2ccccc2)NC(=O)CN(C)C(=O)[C@@H]2CCCN2C(=O)[C@@H](Cc2ccccc2)N(C)C(=O)[C@H](CC(C)C)NC1=O | 11.4%
Cc1cc2nc(-c3ccccc3)c(-c3ccccc3)nc2cc1C | 98.7%
S=c1[nH]cccc1-c1nnc2n1Nc1nc3ccc(Cl)cc3cc1CS2 | 81.8%
CC(=O)OCCCCCNc1ccccc1 | 95.7%
COc1ccc(/C=C/c2n[nH]c3ccc(N4CCOC4=O)cc23)cc1 | 4.59% (active)
CC1(C)CN(Cc2ccccc2)CCN1Cc1ccccc1 | 102%
